From publication PMC5540273 (PLoS ONE, 2017)

Tests used:
Conditions in all cases: concentration: 1 μM, replicates: in singlicate; n = 1
PAK6 = tested on: PAK6
PAK7 = tested on: PAK7
PCTK1 = tested on: T1, PCTK1
T1 construct: gene CDK16

PCTK2 = tested on: T2, PCTK2
T2 construct: gene CDK17

PCTK3 = tested on: T3, PCTK3
T3 construct: gene CDK18

PDGFRA = tested on: PDGFRA
PDGFRB = tested on: PDGFRB
PDPK1 = tested on: PDPK1
PFTAIRE2 = tested on: PFTAIRE2
PFTK1 = tested on: T4, PFTK1
T4 construct: gene CDK14

PHKG1 = tested on: PHKG1
PHKG2 = tested on: PHKG2
PIK3C2B = tested on: PIK3C2B
PIK3C2G = tested on: PIK3C2G
PIK3CA = tested on: PIK3CA
PIK3CB = tested on: PIK3CB
PIK3CD = tested on: PIK3CD
PIK3CG = tested on: PIK3CG
PIK4CB = tested on: T5, PIK4CB
T5 construct: gene PI4KB

PIKFYVE = tested on: PIKFYVE
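Further: KINOMEscan kinase panel screen.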

Structure (SMILES) | %Inh (PAK6) [%] | %Inh (PAK7) [%] | %Inh (PCTK1) [%] | %Inh (PCTK2) [%] | %Inh (PCTK3) [%] | %Inh (PDGFRA) [%] | %Inh (PDGFRB) [%] | %Inh (PDPK1) [%] | %Inh (PFTAIRE2) [%] | %Inh (PFTK1) [%] | %Inh (PHKG1) [%] | %Inh (PHKG2) [%] | %Inh (PIK3C2B) [%] | %Inh (PIK3C2G) [%] | %Inh (PIK3CA) [%] | %Inh (PIK3CB) [%] | %Inh (PIK3CD) [%] | %Inh (PIK3CG) [%] | %Inh (PIK4CB) [%] | %Inh (PIKFYVE) [%]
Cc1ccc(C(=O)Nc2ccc(Nc3ccnc4cc(-c5ccccn5)ccc34)cc2O)cc1.Cl [GW440146] | 8 | 0 | 0 | 0 | 24 | 54 | 86 | 0 | 26 | 18 | 0 | 0 | 0 | 0 | 0 | 0 | 100 | 0 | 0 | 4
CCCc1ccc(S(=O)(=O)NC2CCN(c3ccnc(Nc4ccc(F)cc4)n3)C2)cc1 (centres unmarked) [GSK1379715] | 0 | 0 | 0 | 0 | 19 | 0 | 16 | 82 | 0 | 1 | 0 | 0 | 0 | 0 | 0 | 0 | 34 | 0 | 0 | 0
Cc1c(Cn2ccn3c(=O)cc(N4CCOCC4)nc23)cccc1C(F)(F)F [GSK2289044] | 4 | 27 | 2 | 0 | 8 | 0 | 21 | 17 | 17 | 13 | 0 | 10 | 20 | 6 | 21 | 100 | 92 | 29 | 0 | 0
O=S(=O)(c1ccc(-c2ccnc3[nH]ccc23)cc1)N1CCCC1 [GSK846226] | 20 | 15 | 7 | 0 | 0 | 0 | 24 | 0 | 24 | 27 | 0 | 10 | 3 | 0 | 8 | 0 | 0 | 14 | 23 | 0
